The panel holds about 83,000 compounds, 20% with a hit somewhere; the sample as a whole holds those more often.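 Interpretation: 100, growth as untreated; towards 0, rising growth inhibition; 0, no net growth; 0 to -100, cell death. Compounds scoring below 10 were considered active.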 Values without a mark were called inactive. Calls of active or inactive are those of the source.
Each molecule was assayed on HL-60(TB) leukemia (assay: NCI-60 one-dose screen, 48 h (100 = growth as untreated, 0 = no growth, -100 = all killed)). Conditions: 10 µM unless noted.
For `COC(=O)Nc1ccc2ccc3c(NC(=O)OC)ccc4ccc1c2c43` (tested in a mixture with another compound), the growth was 33.8%. `O=c1nc(Nc2nc3ccccc3s2)[nH]c(=O)c2ccccc12` showed a growth of 94.4%. With `CCOC(=O)c1c(C)nc2c(c1N)/C(=C/c1cccs1)C(=O)N2c1ccc(OC)cc1` the growth was 90.2%. `CC/C(=C(/c1ccc(Cl)cc1)c1ccc(OCCN(C)C)cc1)c1ccc(Cl)cc1` showed a growth of 64.9%. Work on `CCCCCCc1nc2nc(Cl)c(Cl)nc2[nH]1` yielded a growth of 39.6%. Molecule `C=CCOC(=O)C1=C(C)NC2=C(C(=O)CCC2)C1c1ccc(F)cc1` (stereo not given) has a growth of 87.8%. Molecule `CN1CCN(c2ccc(Nc3c4ccccc4nc4ccccc34)cc2)CC1` has a growth of 119%. In the case of `CC(C)(C)c1cc(C(=O)Nc2cc3ccccc3cc2C(=O)NCCN)cc(C(C)(C)C)c1`, the growth is reported as -68.9% (active). For `N=C(N)c1ccc(-c2ccc(-c3ccc(Cl)cc3)o2)o1`, the growth was -53.5% (active). For `COc1ccc(/C=N\Nc2nc(SCC(C)C)nc(-c3ccc(OC)cc3)c2C#N)cc1`, the growth was 35.8%. `COc1ccc2c(c1)/C(=C/c1cc(OC)c(OC)c(OC)c1)C(=O)N2C` was tested, and the growth was 3.32% (active). `CCCC1Cc2cc(-n3nc(C)c4c3CC(C)(C)CC4=O)cc(NC3CCC(O)CC3)c2C(=O)N1` (stereo not given) was tested, and the growth was -8.17% (active). `O=S(=O)(CCN1CCOCC1)Nc1cc(-c2ccc3ncnc(Nc4ccc(F)c(Cl)c4)c3c2)cnc1Cl` showed a growth of 27.3%. `C(=C\c1n(Cc2ccc3ccccc3c2)c(-c2ccccc2)c(-c2ccccc2)[n+]1Cc1ccc2ccccc2c1)/c1ccccc1` was tested, and the growth was -42% (active). Work on `Cn1c2ccccc2c2c3[nH]c(=O)[nH]c(=O)c3c3c4ccccc4n(C)c3c21` yielded a growth of 48.9%. For `CCC(C)C1NC(=O)C(NC(=O)c2c3nc4c(C(=O)NC5C(=O)NC(C(C)CC)C(=O)N6CCCC6C(=O)N(C)CC(=O)N(C)C(C(C)C)C(=O)OC5C)ccc(C)c4oc-3c(C)c(=O)c2N)C(C)OC(=O)C(C(C)C)N(C)C(=O)CN(C)C(=O)C2CCCN2C1=O` (stereo not given), the growth was -13.9% (active). `CCOc1ccc(/C=C\C(=O)O)cc1` showed a growth of 82.9%. In the case of `O=C(/C(Br)=C/c1ccccc1)c1ccccc1`, the growth is reported as -2.59% (active). In the case of `COc1ccc(C(=O)c2ccc(C)cc2)c(OC)c1OC`, the growth is reported as 93.4%. In the case of `COc1ccc(/C=C/C(=O)c2ccc(Nc3nc(Nc4ccc(F)cc4)nc(Nc4ccc(Cl)cc4)n3)cc2)cc1`, the growth is reported as -0.226% (active). `CC(C)C[C@H](C(=O)N[C@@H](C)C(N)=O)N1CC=CCN(O)S1(=O)=O` showed a growth of 110% [5 µM]. In the case of `COc1ccc(C(=O)c2cc3c(N)c(C(=O)Nc4cccc(OC)c4)sc3nc2C)cc1`, the growth is reported as -44.5% (active). Molecule `CC(C)CCCC(=O)O` has a growth of 109%. Molecule `Nc1c(C(=O)c2ccccc2)sc2nc(-c3cc4ccccc4o3)cc(-c3ccc(Cl)cc3)c12` has a growth of 114%. In the case of `CNC(=O)c1cn(C2CC2)c2cc(N3CCN(C(=O)c4cc(OC)c(OC)c(OC)c4)CC3)c(F)cc2c1=O`, the growth is reported as 101%. For `COc1ccc2c(c1)[nH]c(=O)c1c3cc(OC)ccc3cn21`, the growth was -8.1% (active). `C#C[C@@]1(O)[C@@H](CO)O[C@@H](n2cc(Cl)c3c(N)ccnc32)[C@@H]1O` was tested, and the growth was -2.37% (active). For `CNC(=O)c1cc(Oc2ccc3c(c2)sc2nc(-c4ccc(Cl)cc4)cn23)ccn1`, the growth was 88.4%. Work on `C[N+](C)(C)CCCCCCCCCC[N+](C)(C)C` yielded a growth of 96.5%. With `O=S(=O)(Nc1ccc2ccccc2c1)N1CCCCC1` the growth was 85.1%. `NC(=O)SCC(=O)Nc1ccccc1-c1ccccc1` showed a growth of 80.3%. In the case of `COc1cc2c(c(OC)c1OC)CCc1cnoc1-2`, the growth is reported as 114%. With `COc1ccc(/C=C2\CCCC3=C2NC(N)=NC3c2ccc(OC)cc2)cc1` (stereo not given) the growth was 67.8%. With `Cc1cc(Nc2nc(N[C@@H](C)c3ncc(F)cn3)ncc2Cl)n[nH]1` the growth was 54.2%. With `C=C1C(=O)O[C@H]2[C@H]1CC/C(CNC(=O)/C=C/c1cc(OC)c(OC)c(OC)c1)=C\CC[C@@]1(C)O[C@@H]21` the growth was -33.3% (active). With `C=C[C@@H]1CCC/C=C/[C@@H]2C[C@H](O)C[C@H]2[C@H](O)/C=C/C(=O)O1` the growth was 8.25% (active). For `O=C(O)C(c1ccccc1)N1C(=O)CSC1=S` (stereo not given), the growth was 129%. For `Cc1c(C(C)(C)O)cn2ncnc(Oc3ccc(NC(=O)Nc4ccc(Cl)c(C(F)(F)F)c4)c(F)c3)c12`, the growth was 63.1%. `COc1ccccc1C(=O)O/N=C(\N)Cc1cccc2ccccc12` showed a growth of 96.3%. For `O=C(CBr)c1ccc(OC(=O)c2ccccc2)cc1`, the growth was 95.5%.
